Laboratory results published in PubChem BioAssay.
For some assays here: Measured potencies and affinities stand elsewhere. Activity calls are given as the source filed them. Unless noted, cut-off not given; nearly all actives show IC50 up to about 0.98 µM.

Tested on: not listed separately
Test: inhibition of 3D7 malaria parasite growth – strain 3D7 (AID 2306; call rule not given here;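 further: 0% = DMSO wells and 100% = chloroquine plus artemisinin control wells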)
Details: P. falciparum 3D7 erythrocytic growth, LDH absorbance, 72 h; at 2 µM; hits give high values

Row | SMILES | growth inhibition
1 | CNC(=O)NC1CCN(Cc2c(-c3cccs3)nc3ccccc3c2C(=O)N[C@@H](C)C2CCCCC2)CC1 | 99% (active)
2 | N#Cc1cccc(NC(=O)Nc2ccc(-c3csc(-c4nc5ccccc5[nH]4)c3)cc2)c1 | 103% (active)
3 | COc1ccc2nccc(N3CCC(NCCNCc4ccc5c(n4)NC(=O)CO5)C3)c2n1 (configuration not stated) | 100% (active)
4 | Cn1c(NCc2cc(F)cc3c2OCOC3)nc2cc(Nc3ccnc(Nc4cccc(CS(C)(=O)=O)c4)n3)ccc21 | 102% (active)
5 | CC(=O)c1c[nH]c(C(=O)Nc2ccc(-c3cn4ccccc4n3)cc2)c1 | 98% (active)
6 | C=C1N(C)c2cc([N+](=O)[O-])c(N)cc2C1(C)C | 98% (active)
7 | CC(C)CCn1c(Sc2ccc(C#N)c([N+](=O)[O-])c2)nnc1-c1ccccc1Cl | 93% (active)

Biological target: Calcium-dependent protein kinase 1 (Plasmodium falciparum (isolate 3D7)) (UniProt P62344)
Sequence (P62344 whole entry, looked up): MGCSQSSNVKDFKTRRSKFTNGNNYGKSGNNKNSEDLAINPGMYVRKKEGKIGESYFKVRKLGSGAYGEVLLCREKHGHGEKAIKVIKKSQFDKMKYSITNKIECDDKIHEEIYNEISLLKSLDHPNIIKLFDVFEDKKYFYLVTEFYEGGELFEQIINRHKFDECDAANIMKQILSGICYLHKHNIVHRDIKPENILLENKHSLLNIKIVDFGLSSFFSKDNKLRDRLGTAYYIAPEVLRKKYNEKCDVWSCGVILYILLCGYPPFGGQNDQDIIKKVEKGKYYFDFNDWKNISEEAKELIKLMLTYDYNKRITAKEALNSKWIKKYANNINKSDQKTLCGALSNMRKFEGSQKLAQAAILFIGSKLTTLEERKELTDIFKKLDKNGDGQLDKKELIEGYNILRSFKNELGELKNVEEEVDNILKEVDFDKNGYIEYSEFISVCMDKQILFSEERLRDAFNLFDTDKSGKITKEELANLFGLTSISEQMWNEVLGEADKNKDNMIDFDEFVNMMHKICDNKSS
Test: PfCDPK1 kinase inhibitors, biochemical, TCAMS library (AID 1159585);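 further: inhibitors leave more ATP so luminescence rises with inhibition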
Details: recombinant PfCDPK1, Kinase-Glo ATP depletion luminescence

Row | SMILES | outcome
8 | O=C(Nc1ccc(-c2nc3ccccc3[nH]2)cc1)c1ccc(S(=O)(=O)N2CCc3ccccc32)cc1 | inactive
9 | CCCCNCc1ccc(-c2nc(CN(Cc3ccc(Cl)c(Cl)c3)S(=O)(=O)c3ccc(NC(C)=O)cc3)cs2)cc1 | inactive
10 | CCCCCCCN1CC[C@@H](CCCc2ccnc3ccc(OCC4CCCNC4)cc23)[C@@H](CC)C1 (some centres not stated) | inactive
11 | COc1ccc(NC(=O)NC2CCN(c3ccnc4cc(Cl)ccc34)C2)cc1 (configuration not stated) | inactive
12 | CCOc1ccc2c(NN=Cc3cc(OC)c(OC)cc3OC)cc(C)nc2c1 | inactive
13 | CCc1cc(NC2CCN(C)CC2)nc(Nc2ccc(C)cc2)n1 | inactive
14 | O=C(CCC1CCCC1)N(Cc1ccc(-c2ccc(CNCCc3ccccc3)cc2)cc1)C1CCCNC1 (configuration not stated) | inactive
15 | Cc1cc(C(=O)Nc2ccc3c(c2)CCN3C2CCN(Cc3cc(F)cc(F)c3F)C2)no1 (configuration not stated) | inactive
16 | CC(C)C(C(=O)Nc1ccc(S(=O)(=O)N(C)C)cc1)c1ccc(Cl)cc1 (configuration not stated) | inactive
17 | CCCC1N=C(N)N=C(N)N1c1ccc(OC)cc1 (configuration not stated) | inactive
18 | CSc1cccc(NC(=O)c2cc3ccccc3oc2=O)c1 | inactive
19 | CCc1c[nH]c2c(N3CCCCS3(=O)=O)cc(C(=O)N[C@@H](Cc3ccccc3)[C@H](O)CNCc3cccc(OC)c3)cc12 | inactive
20 | CCn1c(-c2nonc2N)nc2c(C#CC(C)(C)O)ncc(OCCNCCc3ccc(OC)cc3)c21 | inactive
21 | O=C(CCc1nc2c(cnn2-c2ccccc2)c(=O)[nH]1)NC1CCSc2ccccc21 (configuration not stated) | inactive
22 | CCOC(=O)c1ccc(NC(=O)N(Cc2ccc(-c3cccc(CN4CCNCC4)c3)cc2)C2CCN(Cc3ccccc3)CC2)cc1 | inactive
23 | COc1ccc(O)c(C(=O)c2cc(C(=O)NCCc3ccccc3)c(=O)n(CCc3ccccc3)c2)c1 | inactive
24 | Cc1nn(CC(O)Cn2c3ccc(Br)cc3c3cc(Br)ccc32)c(C)c1Br (configuration not stated) | inactive
25 | NC1CCN(c2nc(NCCCc3ccc(O)cc3)nc(NCc3cccc4ccccc34)n2)CC1 | inactive
26 | Cn1nccc1C(=O)NCCNCc1cccc(-c2ccc(-c3nc4ccccc4[nH]3)s2)c1 | inactive
27 | O=C(NC(Cc1ccccc1)C(=O)O)c1cc(=O)c2ccccc2o1 (configuration not stated) | inactive

Row | SMILES | outcome
28 | COc1cc(NC(=O)N2CCOC(CCN3CCC(c4ccccc4)CC3)(c3ccc(Cl)c(Cl)c3)C2)cc(OC)c1 (configuration not stated) | inactive
29 | CN(C)CCOc1ccc2c(c1)CN(C)CC2c1ccccc1 (configuration not stated) | inactive
30 | CC(Cl)=CCc1c(C)[nH]c2c(ccc3ccccc32)c1=O | inactive
31 | COc1ccc2ncc(F)c(CCN3CC[C@@H](CNCc4nc5c(cc4C)SCC(=O)N5)C3)c2n1 | inactive
32 | CC1(C)[C@H]2CC[C@@H](CNc3nc(NCC(=O)Nc4ccc5ccccc5c4)nc(N4CCC(N5CCCC5)CC4)n3)[C@@H]1C2 | inactive
33 | CCNc1cc(C(=O)N[C@@H](Cc2cccc(F)c2)[C@H](O)CNC(C)CCCC(C)C)cc(N2CCCCS2(=O)=O)c1 (some centres not stated) | inactive
34 | C[C@@H]1CN(C(c2cccc(O)c2)c2cccc(C(=O)N(C)c3cccc(F)c3)c2)[C@@H](C)CN1C(c1cccc(O)c1)c1cccc(C(=O)N(C)c2cccc(F)c2)c1 (some centres not stated) | inactive
35 | O=C(NCCCCCN1CCC(c2c[nH]c3ccccc23)C1)Nc1ccc(Cl)c(Cl)c1 (configuration not stated) | inactive
36 | CC(Cc1ccc(OCCN2CCN(c3ccc(Cl)cc3)CC2)cc1)NCC(O)c1cccc(C(F)(F)F)c1 (configuration not stated) | inactive
37 | COc1ccc2c(c1)ncn2-c1cc(OCc2ccncc2Br)c(C(N)=O)s1 | inactive
38 | CC(C)N1CCN(CCCCNc2c3ccccc3nc3ccccc23)CC1 | inactive
39 | N#Cc1ccc2c(c1)CCN(CCC1CCC(NC(=O)c3cc4ccc(Br)cc4[nH]3)CC1)C2 (configuration not stated) | inactive
40 | COc1ccccc1CNc1nc(Nc2ccccc2C)nc2ccccc12 | inactive
41 | CNC(=O)NC1CCN(Cc2c(-c3cccs3)nc3ccccc3c2C(=O)N[C@@H](C)C2CCCCC2)CC1 | inactive
42 | N#Cc1cccc(NC(=O)Nc2ccc(-c3csc(-c4nc5ccccc5[nH]4)c3)cc2)c1 | inactive
43 | COc1ccc2nccc(N3CCC(NCCNCc4ccc5c(n4)NC(=O)CO5)C3)c2n1 (configuration not stated) | inactive
44 | Cn1c(NCc2cc(F)cc3c2OCOC3)nc2cc(Nc3ccnc(Nc4cccc(CS(C)(=O)=O)c4)n3)ccc21 | inactive
45 | CC(=O)c1c[nH]c(C(=O)Nc2ccc(-c3cn4ccccc4n3)cc2)c1 | inactive
46 | C=C1N(C)c2cc([N+](=O)[O-])c(N)cc2C1(C)C | inactive
47 | CC(C)CCn1c(Sc2ccc(C#N)c([N+](=O)[O-])c2)nnc1-c1ccccc1Cl | inactive
